Bioassay records deposited in PubChem BioAssay by Milwaukee Institute for Drug Discovery.
Most compounds without a hit are left out; they make up all but 6.8% or so of the library.
Cy5 interf NS3h = enhances or quenches Cy5 fluorescence in NS3h assay; Cy5-dT15 DNA with NS3h, fluorescence interference; actives lie on both sides; signal over control mean, under 1 quenches; fluorescence interference ratio at 100 µM; 6% of 16,000 active;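 active = compound fluorescence over control fluorescence at most 0.8, a quencher, or at least a set upper limit, an enhancer; inactive = ratio between 0.8 and the set upper limit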
NS3h inh CB = hepatitis C NS3 helicase inhibition, primary screen. NS3h Cy5-dT15 DNA binding, fluorescence polarization. inhibition, % at 100 µM. 1.6% of 16,000 active. AID 687043;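 active = inhibition above the average over every tested compound plus 3 SD, cut at about 40% in these data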
Starred values were filed as active, the others as inactive.

SMILES | Cy5 interf NS3h | NS3h inh CB
COc1cc(/C=N\Nc2ccnc3cc(Cl)ccc23)ccc1O | 0.34* | -29
Cc1ccc2nc3nc(C)cc(C)c3c(N)c2c1 | 0.71* | -5
O=C1NC(=S)N(c2cccc(Br)c2)C(=O)/C1=C/c1ccc(O)c(Cl)c1 | 1.2 | -5
CC(C)c1ccc(NC(=O)C(=O)NCc2cccs2)cc1 | 1.1 | 5
CSc1nc(-c2ccccc2)nc2[nH]ccc(=O)c12 | 0.69* | 10
COC(=O)COc1ccc(/C=C2/C(=O)N(c3ccccc3)N=C2C)cc1 | 1.1 | 10
CC(=O)N/N=C\c1ccc2c(c1)OCO2 | 0.94 | -1
CC(=O)CC(=O)NCCc1ccccc1 | 0.98 | 13
CCOC(=O)c1sc(NC(=O)c2ccc(OCC)c(Cl)c2)nc1C | 0.93 | 57*
Cc1cc(C(=O)N/N=C\c2cc(O)ccc2[N+](=O)[O-])n[nH]1 | 0.93 | -3
O=C(c1ccccc1)N1CCN(C(=O)c2cnn3c2NC(c2ccc(Br)cc2)CC3C(F)(F)F)CC1 (centres undefined) | 1.1 | 17
O=C(NCCN1CCN(Cc2ccccc2)CC1)C(=O)Nc1ccc(Cl)cc1 | 1 | 1
Cc1csc(NC(=O)c2c(O)c3ccccc3[nH]c2=O)n1 | 1.2* | 0
C=CCNC(=O)CN(c1cc(Cl)cc(Cl)c1)S(C)(=O)=O | 1.2* | 5
COC(=O)c1cc(C(=O)NCc2ccc(OC)cc2)cc([N+](=O)[O-])c1 | 0.96 | 10
Cc1cccc(C(=O)Nc2ccc(C(=O)/C=C/c3ccncc3)cc2)c1 | 0.74* | -5
O=C(Nc1cccc(Cl)c1)c1ccccc1Br | 0.8* | -2
COc1cccc(NC(=O)CN(c2ccc(OC)c(Cl)c2)S(=O)(=O)c2ccccc2)c1 | 1 | 6
C=CCc1c(C)nc2cc(-c3ccc(C)cc3)[nH]n2c1=O | 1.2* | 62*
CCN1CCC2(CC1)CC1CC3C=CC1(CN2C(C)=O)O3 (centres undefined) | 0.87 | 10
Cc1ccc(/C=C2/C=C(c3ccccc3)OC2=O)cc1 | 0.95 | 5
O=C(Nc1ccc2nn(-c3cccc4ccccc34)nc2c1)c1ccc([N+](=O)[O-])o1 | 1 | -1
CCOc1ccc(/C=C2\C(=O)NC(=O)N(c3ccc(C)cc3)C2=O)cc1Cl | 0.94 | 41*
Cc1ccc([N+](=O)[O-])cc1-c1ccc(/C=C2\C(=O)NC(=O)N(c3ccc(Cl)cc3)C2=O)o1 | 1.3* | 9
NC(=O)N=Nc1c(O)[nH]c2ccccc12 | 0.85 | 12
SMILES | Cy5 interf NS3h | NS3h inh CB
CCOC(=O)c1c(NC(=O)c2ccc([N+](=O)[O-])cc2)sc2c1CCCCC2 | 0.98 | -10
O=C(NC(Cc1ccc([N+](=O)[O-])cc1)C(=O)NCc1ccco1)OCc1ccccc1 (centres undefined) | 0.96 | 3
Cc1ccc(C(O)=CC(=O)C(=O)Nc2nccs2)cc1 | 1 | 0
COc1ccc(C2CC(C(F)(F)F)n3ncc(C(=O)N4CCN(Cc5ccccc5)CC4)c3N2)cc1OC (centres undefined) | 0.61* | 9
CCOC(=O)c1c(-c2ccccc2)oc2cc(Br)c(OCC)cc12 | 1 | 8
O=C1NC(=Nc2ccc(Br)cc2)S/C1=C\c1ccc(O)cc1 | 1 | -4
COc1ccc(C(=O)Nc2ccccc2C(N)=O)cc1[N+](=O)[O-] | 0.91 | 4
COc1ccc(Cc2noc(-c3ccc(OC)c(OC)c3)n2)cc1 | 1 | 3
CC(C)Nc1nc(-c2cccnc2)nc2ccccc12 | 1 | 5
CC(=O)CC(=O)Nc1ccc(Cl)c(Cl)c1 | 1 | 3
CCOc1ccc(C2=C/C(=C/c3cccs3)C(=O)O2)cc1 | 0.99 | 44*
O=C(Oc1cccc(C(=S)N2CCOCC2)c1)c1ccc([N+](=O)[O-])cc1 | 0.66* | 20
COc1cc(C2Nc3ccccc3C(=O)N2c2ccc(C)cc2)ccc1O (centres undefined) | 1 | 10
CC(C)Cc1nnc(NC(=O)Nc2ccc(Cl)c(Cl)c2)s1 | 1.1 | 8
CC(=O)Nc1ccc(NC(=O)c2ccc(C)cc2)cc1 | 1 | 4
CCOc1ccc2nc(SCC(=O)NC(C)c3ccccc3)sc2c1 (centres undefined) | 1 | 6
Cc1ccccc1NC(=S)NCCOc1ccccc1Cc1ccccc1 | 0.6* | 10
Cc1cccc(NC(=O)c2ccccc2NC(=O)c2cccs2)c1C | 1 | 2
O=C(COc1ccc(Cl)cc1)Nc1cc([N+](=O)[O-])ccc1F | 0.88 | 10
S=C(c1cccc(OCc2ccccc2)c1)N1CCOCC1 | 0.64* | 28
CN(C)/C(=N\OC(=O)c1ccc([N+](=O)[O-])cc1)c1nonc1N | 0.67* | 19
COc1cc([N+](=O)[O-])ccc1N1C(=O)C2C3C=CC(C4CC34)C2C1=O (centres undefined) | 0.75* | 9
O=C1/C(=C\c2cccs2)SC(=S)N1CCC(=O)N1CCCc2ccccc21 | 1.1 | 3
CC(C)(C)C(=O)/C=C(/O)C(=O)NCc1ccccc1 | 0.85 | 6
CC(=C\c1ccccc1)/C=C1/SC(=O)N(c2ccc(Cl)cc2)C1=O | 0.78* | 16
SMILES | Cy5 interf NS3h | NS3h inh CB
COc1cccc(C(=O)N2CCN(C3CC4CCC3C4)CC2)c1 (centres undefined) | 0.68* | -10
CC(C)(C)C(=O)/C=C(N)\C=C\c1ccccc1 | 0.64* | 12
COc1ccc(Br)cc1CN1CCN(S(=O)(=O)c2ccccc2)CC1 | 1 | 10
O=C(COc1ccccc1)Nc1ccncc1 | 1.1 | 0
O=C(O)CN(c1ccccc1)S(=O)(=O)c1ccccc1[N+](=O)[O-] | 1 | 2
Cc1cccc(-c2nc3cc(NC(=O)Cc4ccccc4)ccc3o2)c1 | 1.1 | 2
Cc1ccc(C(C)C)cc1OCC(=O)N=Nc1c(O)n(C)c2ccccc12 | 0.88 | 9
O=C1C2C3C=CC(O3)C2C(=O)N1Cc1ccccc1 (centres undefined) | 1 | -1
CN(C)c1ccc(/C=C2/C(=O)NC(=O)N(CCCO)C2=O)cc1 | 0.94 | 19
COc1ccc(OCCC(=O)c2ccc(OC)c(OC)c2)cc1 | 0.99 | 14
CCOC(=O)C1=C(C)NC(C)=C(C(=O)OC)C1c1ccco1 (centres undefined) | 0.91 | -3
CC(NC(=O)c1cccc2ccccc12)C(=O)O (centres undefined) | 1 | 3
O=C(NC(NC(=S)Nc1ccccc1[N+](=O)[O-])C(Cl)(Cl)Cl)c1ccco1 (centres undefined) | 0.7* | 12
CCOC(=O)C(=CNC(CO)C(=O)O)C(=O)OCC (centres undefined) | 1.1 | 0
Cc1ccc(/C=C2/NC(=S)NC2=O)s1 | 1.1 | 20
